Screens (PubChem)
BoNT F protease = BoNT F light chain protease inhibition; inhibition, % at 10 µM; hit rate 0.22% among 360,000; Multiplex microsphere protease cleavage assay, flow cytometry; in the data active = inhibition above about 35%, passing the limit was not always enough; inconclusive = no clear call, values can overlap the other calls; note: plate controls were buffer without enzyme for full effect and enzyme alone for no effect
Anthrax LF inh2 = anthrax lethal factor protease inhibition. P15917. multiplex microsphere protease cleavage assay, LF. inhibition, % at 10 µM. hit rate 0.12% among 360,000. AID 588501; note: plate controls were buffer without enzyme for full effect and enzyme alone for no effect
Bead autofluor = flagged as autofluorescent in microsphere protease counterscreen; hit rate 3.1% among 360,000; fluorescence intensity (concentration not given with the values); compound autofluorescence counterscreen, microsphere flow cytometry; stronger effect = higher value; in the data active = fluorescence intensity above about 16000; inconclusive = no clear call, values can overlap the other calls
3CLpro inhibitor = SARS-CoV 3CLpro protease inhibition | P0C6X7 | recombinant SARS-CoV 3CLpro, quenched FRET peptide cleavage | inhibition, % at 6 µM | hit rate 0.14% among 290,000 | AID 1706; in the data active = inhibition above about 12%
BoNT A protease = inhibitors of Botulinum neurotoxin A light chain protease; multiplex microsphere protease substrate cleavage, flow cytometry; inhibition, % at 10 µM; hit rate 0.17% among 360,000; AID 588499; note: plate controls were buffer without enzyme for full effect and enzyme alone for no effect
The depositor's hits bear a star. An excerpt weighted towards active compounds, which were near 3.5% of everything screened. Cut-off read from the data, not from the text of the source, unless noted: active = inhibition above about 30%; inconclusive = no clear call, values can overlap the other calls; inactive = below that.

Screening O=C1NCCCC2c3c(cc(Br)c(O)c3Br)OC12N1CCOCC1 (centres undefined) returned BoNT F protease 9, Anthrax LF inh2 4, Bead autofluor 20273*, 3CLpro inhibitor 1 and BoNT A protease 6.
Screening Nc1ccn([C@@H]2O[C@H](CO)[C@@H](O)C2O)c(=O)n1 (some centres undefined) returned BoNT F protease 5, Anthrax LF inh2 -2, Bead autofluor 5894, 3CLpro inhibitor 2 and BoNT A protease 0.
`N#CC(c1ccccc1)c1ccc(=O)[nH]n1` (centres undefined) gave BoNT F protease -3, Anthrax LF inh2 0, Bead autofluor 2030, 3CLpro inhibitor 3 and BoNT A protease -1.
`C=CCN(CC=C)C(=S)Nc1ccccc1` gave BoNT F protease 1, Anthrax LF inh2 -1, Bead autofluor 22624*, 3CLpro inhibitor -3 and BoNT A protease 3.
For O=C1C2C3C=CC(C3)C2C(=O)N1CNc1ccccc1 (centres undefined) the results were BoNT F protease -6, Anthrax LF inh2 1, Bead autofluor 2636, 3CLpro inhibitor 3 and BoNT A protease 0.
Screening O=S1(=O)N=C(Nc2nncs2)c2ccccc21 returned BoNT F protease 3, Anthrax LF inh2 -4, Bead autofluor 22257*, 3CLpro inhibitor -3 and BoNT A protease inconclusive.
CC(=O)Nc1ccc(S(=O)(=O)Nc2cccc(-c3nc4ccccc4o3)c2)cc1 was read as BoNT F protease -6, Anthrax LF inh2 0, Bead autofluor 6567, 3CLpro inhibitor 6 and BoNT A protease 2.
Screening S=C(Nc1ccc(Cl)cc1)N1CCN(C2CCCCC2)CC1 returned BoNT F protease 0, Anthrax LF inh2 0, Bead autofluor 21880*, 3CLpro inhibitor -1 and BoNT A protease 1.
`CC1(C)CC(=O)C2=C(C1)N(c1ccc(F)cc1)C(=O)C2(O)C(F)(F)F` (centres undefined) gave BoNT F protease -7, Anthrax LF inh2 0, Bead autofluor 22420*, 3CLpro inhibitor 0 and BoNT A protease -6.
Cc1ccc(-n2ncc3c(=O)n(CC(=O)NC4CCCCC4)cnc32)cc1C was read as BoNT F protease 1, Anthrax LF inh2 0, Bead autofluor 6158, 3CLpro inhibitor -2 and BoNT A protease 0.
COc1ccc(CC(=O)N(CCN(C)C)CC2CCCN(Cc3ccccc3F)C2)cc1 (centres undefined) was read as BoNT F protease -11, Anthrax LF inh2 -10, Bead autofluor 4494, 3CLpro inhibitor -2 and BoNT A protease 0.
`C=CCSc1ncccc1C(=O)NCc1ccc(C)cc1` gave BoNT F protease 0, Anthrax LF inh2 -2, Bead autofluor 19941*, 3CLpro inhibitor 5 and BoNT A protease 2.
Screening O=C(c1nc2ccc(Cl)cn2c1CN1CCC(O)CC1)N1CCc2ccccc2C1 returned 3CLpro inhibitor 0.
`CC[n+]1c(/C=C/N(C)c2ccccc2)n(-c2ccccc2)c2ccc(-c3nc4ccccc4s3)cc21` gave BoNT F protease 17, Anthrax LF inh2 8, Bead autofluor 6076, 3CLpro inhibitor -48 and BoNT A protease 18.
For C=CCNC(=O)C1COc2ccccc2O1 (centres undefined) the results were BoNT F protease -5, Anthrax LF inh2 -3, Bead autofluor 4136, 3CLpro inhibitor 2 and BoNT A protease 0.
For c1ccc2[nH]c(NCCCN3CCOCC3)nc2c1 the results were BoNT F protease -6, Anthrax LF inh2 -5, Bead autofluor 24547*, 3CLpro inhibitor -3 and BoNT A protease inconclusive.
`O=C(OC1CC2CCC(N2)C1C(=O)O)c1ccccc1` (centres undefined) gave BoNT F protease 0, Anthrax LF inh2 4, Bead autofluor 5349 and BoNT A protease 0.
Screening CCCCC1=CC2=CC(=O)C(C)(OC(=O)CC)C(=O)C2=CN1Cc1ccccc1 (centres undefined) returned BoNT F protease -21, Anthrax LF inh2 -1, Bead autofluor 3489 and BoNT A protease 1.
Screening O=C(O)COCc1nc2ccccc2[nH]1 returned BoNT F protease -1, Anthrax LF inh2 2, Bead autofluor 25242*, 3CLpro inhibitor 0 and BoNT A protease -3.
O=C(O)/C=C/C(=O)NNC(=O)c1ccccc1Br was read as BoNT F protease 6, Anthrax LF inh2 -16, Bead autofluor 20690*, 3CLpro inhibitor -5 and BoNT A protease 5.
`COc1ccc(-c2ccnc3nc(N4CCN(c5ccccc5)CC4)nn23)cc1` gave BoNT F protease -2, Anthrax LF inh2 -11, Bead autofluor 22429*, 3CLpro inhibitor 4 and BoNT A protease inconclusive.
COc1cc(C(=O)NCCC(=O)NC2CCCCC2)cc(OC)c1OC was read as BoNT F protease -1, Anthrax LF inh2 0, Bead autofluor 4953, 3CLpro inhibitor 2 and BoNT A protease 2.
For CCOC(=O)c1cccc(NC(=O)Cn2cnc3c2c(=O)n(C)c(=O)n3C)c1 the results were BoNT F protease -3, Anthrax LF inh2 0, Bead autofluor 20236*, 3CLpro inhibitor -2 and BoNT A protease inconclusive.
For Cc1cc(Br)ccc1SCC(=O)N1CCN(S(=O)(=O)c2ccccc2)CC1 the results were BoNT F protease 3, Anthrax LF inh2 -1, Bead autofluor 5506, 3CLpro inhibitor 7 and BoNT A protease -1.
Screening NC(=O)CSc1nnc(Cn2c(=O)sc3ccccc32)n1-c1ccccc1 returned BoNT F protease -4, Anthrax LF inh2 -9, Bead autofluor 5641, 3CLpro inhibitor 2 and BoNT A protease 0.
Screening C=CCN(c1cccc(C(F)(F)F)c1)S(=O)(=O)c1cccc(C(=O)OCC(=O)NC(N)=O)c1 returned BoNT F protease 2, Anthrax LF inh2 -2, Bead autofluor 7493, 3CLpro inhibitor -1 and BoNT A protease 0.
Screening C=CCc1ccccc1OCCn1ccnc1 returned BoNT F protease -8, Anthrax LF inh2 6, Bead autofluor 10388, 3CLpro inhibitor 0 and BoNT A protease -2.
`COc1ccc(C2=NCCn3c2c2ccc(C(F)(F)F)cc2[n+]3[O-])cc1` gave BoNT F protease -7, Anthrax LF inh2 -8, Bead autofluor 2898 and BoNT A protease 0.
`COc1nc(OC)nc(N2CCC(C(=O)Nc3cccc4ccccc34)CC2)n1` gave BoNT F protease -4, Anthrax LF inh2 -3, Bead autofluor 23395*, 3CLpro inhibitor 0 and BoNT A protease -2.
For CC(C)CCSc1nc(N2CCOCC2)c2c(c1C#N)CC(C)(C)OC2 the results were BoNT F protease 4, Anthrax LF inh2 -11, Bead autofluor 19440*, 3CLpro inhibitor 5 and BoNT A protease 4.
Cc1cc2cc(C(c3nnnn3C3CCCC3)N(Cc3cccnc3)Cc3ccco3)c(=O)[nH]c2cc1C (centres undefined) was read as BoNT F protease 0, Anthrax LF inh2 1, Bead autofluor 10121, 3CLpro inhibitor -5 and BoNT A protease 0.
For COc1ccc(/C=C/C(=O)OCn2c(SC)nnc(C)c2=O)cc1OC the results were BoNT F protease 7, Anthrax LF inh2 5, Bead autofluor 3353, 3CLpro inhibitor 1 and BoNT A protease 0.
CC(C)OCCCNC(=O)c1ccc(CS(=O)(=O)Cc2ccccc2F)o1 was read as BoNT F protease 0, Anthrax LF inh2 -2, Bead autofluor 20731*, 3CLpro inhibitor 0 and BoNT A protease 0.
